# Experimental data taken from PubChem BioAssay (NCATS).
# Records with an inconclusive call do not appear. Values without a mark were called inactive. Calls follow the shape of the dose curve; as a rule, active = well fitted inhibition curve with a large enough effect; inconclusive = small, poorly fitted or top-dose-only effect; inactive = flat fitted curve, though single readings scatter.
# Biological target: Luciferin 4-monooxygenase (Photinus pyralis) (UniProt P08659)
# Test: Biochemical firefly luciferase enzyme assay for NPC (AID 624030);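 also: 0% = DMSO and -100% = full luciferase inhibition by PTC124 control; nearly all actives have a fitted effect of over 70% in size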
# Details: purified P. pyralis luciferase, luminescence, 5 min; series mostly up to 58.6 µM; activity change, negative = inhibition: at the top concentration
# From the text: Charcot-Marie-Tooth-Association [CMTA] National Center for Advancing Translational Sciences [NCATS] Charcot-Marie-Tooth (CMT) disease was first characterized by Jean-Martin Charcot and Pierre Marie in France and, independently, by Howard Henry Tooth in England in 1886. CMT is one of the most common inherited neurological diseases, affecting approximately 1 in 2,500 Americans. […] The most prevalent type of CMT is known as CMT1A and caused by a duplication of the PMP22 gene which leads to over-expression of this protein. PMP22 is a glycosylated intrinsic membrane protein accounting for 2-5% of the myelin protein content, and its over-expression results in demyelination and subsequently axonal loss. A pair of cellular transcription-based assays was developed in the S16 rat Schwann cell lines (Hai, M., et al., 2002) stably transfected with orthogonal reporters - firefly luciferase (Fluc) and beta-lactamase (beta-Lac) - whose expression is driven by an intronic regulatory element of the PMP22 gene (Jones, E.A., et al., 2011) to recapitulate endogenous expression of PMP22. A comprehensive library of approved drugs, the NCGC Pharmaceutical Collection (Huang, R., et al., 2011), was screened in the cross-validating platform of the orthogonal reporter assays to identify drug modulators inhibitory towards PMP22 expression. A set of counter-screens was devised to address non-specific activity of the library. An ATP-dependent CellTiter-Glo assay (developed by Promega Corp) was utilized to control cell viability. In addition, biochemical Fluc enzyme assay was performed to assess direct inhibition of the Fluc enzymatic activity. References Hai, M., Muja, N., DeVries, G.H., Quarles, R.H. and Patel, P.I. Comparative analysis of Schwann cell lines as model systems for myelin gene transcription studies. J Neurosci Res, 2002. 69(4): pp 497-508 Huang, R., Southall, N., Wang, Y., Yasgar A., Shinn P., Jadhav, A. , Nguyen, D.-T. and Austin, C.P., The NCGC pharmaceutical collection: a comprehensive resource of clinically approved drugs enabling repurposing and chemical genomics. Sci Transl Med, 2011. 3(80): p. 80ps16.
# Compounds were transferred to the plates in 23nl, and one microliter/well luciferase enzyme-buffer solution (10 nM P. pyralis luciferase and 50 mM Tris Acetate final concentrations) was dispensed yielding a final reaction volume of […]. Luciferase luminescence was measured by a ViewLux plate reader within 5 minutes of enzyme-buffer addition. The % activity was determined by normalizing to the average readings of PTC124 (a positive control) relative to DMSO (0% Activity). The concentration-effect curves were then classified based on curve quality (r2), response magnitude and degree of measured activity.
# Sequence of Luciferin 4-monooxygenase (Photinus pyralis) (P08659 whole entry, looked up): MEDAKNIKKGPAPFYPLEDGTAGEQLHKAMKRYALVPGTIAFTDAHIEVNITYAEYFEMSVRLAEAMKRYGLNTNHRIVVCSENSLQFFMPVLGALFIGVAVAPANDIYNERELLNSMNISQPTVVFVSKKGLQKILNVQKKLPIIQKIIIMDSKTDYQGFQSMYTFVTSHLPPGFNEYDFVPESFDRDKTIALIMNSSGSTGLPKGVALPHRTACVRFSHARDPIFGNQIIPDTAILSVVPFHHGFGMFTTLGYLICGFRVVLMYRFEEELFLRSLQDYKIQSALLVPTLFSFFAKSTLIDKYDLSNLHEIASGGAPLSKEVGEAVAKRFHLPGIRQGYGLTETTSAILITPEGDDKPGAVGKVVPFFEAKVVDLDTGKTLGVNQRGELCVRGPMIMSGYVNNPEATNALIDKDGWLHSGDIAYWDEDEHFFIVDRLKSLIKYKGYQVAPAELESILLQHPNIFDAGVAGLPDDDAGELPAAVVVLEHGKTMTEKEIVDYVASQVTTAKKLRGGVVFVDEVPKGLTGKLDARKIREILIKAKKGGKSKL
row,Structure (SMILES),"activity change, negative = inhibition"
1,O=C(CCCN1CCC(O)(c2ccc(Br)cc2)CC1)c1ccc(F)cc1,8.61% [at 24.9 µM]
2,CC1=C(C(=O)OC(C)C)C(c2cccc([N+](=O)[O-])c2)C(C(=O)OC2CN(C(c3ccccc3)c3ccccc3)C2)=C(N)N1 (stereo not given),0.0422%
3,CCN(CC)CCOc1ccc(C(O)(Cc2ccc(Cl)cc2)c2ccc(C)cc2)cc1 (stereo not given),13.8%
4,Cc1ccc(C(=O)C(C)CN2CCCCC2)cc1 (stereo not given),19.8%
5,C[C@@H]1C(=O)NC2=Nc3cccc(Cl)c3CN21,-0.402%
6,COc1c(C)c2c(c(O)c1C/C=C(\C)CCC(=O)O)C(=O)OC2,-0.546% [at 24.9 µM]
7,Cc1onc(-c2c(Cl)cccc2Cl)c1C(=O)N[C@@H]1C(=O)N2[C@@H]1SC(C)(C)[C@@H]2C(=O)O,-7.3%
8,CC(C)(Oc1ccc(Cl)cc1)C(=O)O,1.99%
9,CO/N=C1\CN(c2nc3c(cc2F)c(=O)c(C(=O)O)cn3C2CC2)CC1CN (stereo not given),9.41%
10,CCCCCCCCCCCCCCNCCO,-4.71%
11,C1CCc2nnnn2CC1,2.11%
12,CCN(CC)C(=O)N1CCN(C)CC1,-11.4% [at 24.9 µM]
13,O=C1[C@H]2CCCC[C@H]2C(=O)N1CCCCN1CCN(c2nsc3ccccc23)CC1,5.92%
14,CCCCCCCCCCCCCCCC[N+](C)(C)CC,6%
15,C[N+]1(CCCCC[N+]2(C)CCCC2)CCCC1,3.4%
16,CCCCOc1ccc(C(=O)CCN2CCCCC2)cc1,-2.76% [at 24.9 µM]
17,CC(=O)Oc1ccc(C(c2ccc(OC(C)=O)cc2)c2ccccn2)cc1,-4.11%
18,CCCCc1nc(Cl)c(CO)n1Cc1ccc(-c2ccccc2-c2nn[nH]n2)cc1,-7.27%
19,CCOc1ccc(NC(=O)CC(C)O)cc1 (stereo not given),-3.13%
20,O=C(OCCOCCO)c1ccccc1Nc1cccc(C(F)(F)F)c1,-7.07% [at 24.9 µM]

row,Structure (SMILES),"activity change, negative = inhibition"
1,N[C@H](Cc1c[nH]c2ccccc12)C(=O)O,-22.8%
2,Oc1c(I)cc(Cl)c2cccnc12,-9.42%
3,COc1ccc(CN2CCN(C(c3ccc(F)cc3)c3ccc(F)cc3)CC2)c(OC)c1OC,8.16%
4,Cc1c(C)n(CCN(C)C)c2ccc(C(=O)OCCN(C)C)cc12,14.5%
5,CCOC(=O)COc1ccc2c(C)c(CCN(CC)CC)c(=O)oc2c1Cl,5.6%
6,CN1CCN(C(c2ccccc2)c2ccccc2)CC1,6.72% [at 24.9 µM]
7,NCCC(O)(P(=O)(O)O)P(=O)(O)O,-3.14%
8,Nc1cc(Cl)c(NC2=NCCN2)c(Cl)c1,0.749%
9,O=C1CCC(c2ccc(-n3ccnc3)cc2)=NN1,0.0884%
10,CCOc1ccc(Cc2nccc3cc(OCC)c(OCC)cc23)cc1OCC,-0.365% [at 24.9 µM]
11,O=C(O)CCCCC(=O)O,0.878%
12,CCCCCC=CCC=CCCCCCCCC(=O)OCC,-1.63%
13,CCCCCCCCCCCCCCCCCC(=O)OCC(O)CO (stereo not given),3.85%
14,Oc1ccc(O)cc1,-4.16%
15,C[C@@H]1CN(CCCn2c3ccccc3c3ccccc32)C[C@H](C)N1,12%
16,C#C[C@]1(OC(C)=O)CC[C@H]2[C@@H]3CCC4=C[C@@H](OC(C)=O)CC[C@@H]4[C@H]3CC[C@@]21C,1.46%
17,NC(=NCCCCCCN=C(N)/N=C(\N)Nc1ccc(Cl)cc1)/N=C(\N)Nc1ccc(Cl)cc1,24.6%
18,COc1ccc(CCN2CCC(Nc3nc4ccccc4n3Cc3ccc(F)cc3)CC2)cc1,20.1%
19,CCCCCCCCCCCCCCCC[N+](C)(C)CCN(Cc1ccc(OC)cc1)c1ncccn1,18.5% [at 24.9 µM]
20,CCN1CCN(c2cc3c(cc2F)c(=O)c(C(=O)O)cn3C2CC2)CC1,1.05%
